Compound activity (PubChem)
Most compounds without a hit are left out; they make up all but 0.5% or so of the library.
Tat transport – E. coli Tat export inhibitors, primary screen, MC4100, TorA-mCherry reporter, fluorescence, single point; 340,000 tested, 0.036% active; inhibition, % at 10 µM;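 active means mean replicate inhibition at least 50% and at least half of replicates individually reaching 50%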;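 further: exported cargo escapes ClpAP degradation while cytoplasmic cargo is degraded and loses fluorescence; 0% = median of neutral control wells and 100% = median of NaSCN control wells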
E coli growth-1 – E. coli growth inhibition, primary screen, OD600; 330,000 tested, 0.21% active; OD600 absorbance (concentration not given with the values); Escherichia coli growth, 23 h; active compounds read low;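 active means OD600 absorbance below the run mean of sample wells minus 3.6 SD, in any replicate, cut at about 0.56 in these data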
E coli growth-2 – E. coli V3065 growth inhibition, primary screen, counter-screen for AddAB inhibitor project, absorbance, OD600 | 18 h | inhibition, % at 11.9 µM | 330,000 tested, 0.27% active;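 active means inhibition above the campaign's mean inhibition across all tested compounds plus 3 SD, cut at about 9.9% in these data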;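 further: uninfected addAB+ strain grown without phage in ampicillin broth; 0% = DMSO wells and 100% = ciprofloxacin 0.95 µg/ml wells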
phage Ecoli inh – growth loss of phage-infected E. coli, primary screen, RecBCD inhibitor project, absorbance, with phage, HTS | 360,000 tested, 0.26% active | inhibition, % at 11.9 µM; in the data active means inhibition above about 11%
AddAB inh – growth inhibition of E. coli expressing H. pylori AddAB, primary screen, AddAB inhibitor project, absorbance; inhibition, % at 11.9 µM; 330,000 tested, 0.29% active; AID 435030, 2010; in the data active means inhibition above about 12%;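 further: 0% = vehicle wells of infected cells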
AddAB conf – growth loss of phage-infected E. coli expressing H. pylori AddAB, confirmation, AddAB inhibitor project, absorbance, E. coli V3065, T4 phage, triplicate; shares compounds with AddAB inh; OD; T4 phage with gene 2 nonsense mutations; inhibition, % at 11.9 µM; 880 tested, 64% active; AID 488942, 2010;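 active means mean inhibition above a set limit taken from the earlier primary screen, cut at about 13% in these data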;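 further: higher means less bacterial growth since AddAB block lets phage replicate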
RecBCD counter – growth loss of RecBCD+ E. coli with mutant T4 phage, counter-screen for AddAB inhibitor project, absorbance, V66 E. coli; shares compounds with AddAB inh; 880 tested, 73% active; OD growth; AID 488955, 2010; inhibition, % at 11.9 µM;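 active means mean inhibition above the mean of solvent-only control wells plus 3 SD, cut at about 4% in these data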;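 further: optical density read after an 18 h incubation at 37 °C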
bact viab count – bacterial viability inhibition counter-screen, confirmation, counter-screen for AddAB inhibitor project, absorbance; shares compounds with AddAB inh; absorbance (AddAB counterscreen); inhibition, % at 11.9 µM; 880 tested, 35% active; AID 488956, 2010; in the data active means inhibition above about 25%
RecBCD conf – growth loss of phage-infected RecBCD+ E. coli, confirmation, RecBCD inhibitor project, absorbance, E. coli V66, T4 gene 2 phage | E. coli V66 + T4 2- phage, growth OD | shares compounds with phage Ecoli inh | 890 tested, 45% active | inhibition, % at 11.9 µM | AID 651982, 2013;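 active means mean inhibition over triplicates exceeding the hit threshold derived in the original primary screen, cut at about 11% in these data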
Ecoli viability – E. coli viability inhibition, counter-screen for RecBCD inhibitor project, absorbance, high throughput; shares compounds with phage Ecoli inh; absorbance (OD) growth; inhibition, % at 11.9 µM; 890 tested, 29% active; AID 651983, 2013; in the data active means inhibition above about 20%;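 further: E. coli strain V66 grown with compound alone and no phage infection; 0% = bacteria with DMSO vehicle only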
AddAB phage OD – growth loss of phage-infected AddAB-carrying E. coli, confirmation, counter-screen for RecBCD inhibitor project, absorbance, E. coli V3065, T4 phage; shares compounds with phage Ecoli inh; E. coli expressing H. pylori AddAB + T4 phage, OD growth; gene 2 mutant T4, recBCD-deleted host; 890 tested, 45% active; inhibition, % at 11.9 µM;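 active means mean inhibition above the solvent-only control wells' mean plus 3 SD, cut at about 22% in these data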;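 further: higher means less bacterial growth from phage killing when AddAB is blocked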
Numbers without * were called inactive; nt = not tested or not shown.

SMILES	Tat transport	E coli growth-1	E coli growth-2	phage Ecoli inh	AddAB inh	AddAB conf	RecBCD counter	bact viab count	RecBCD conf	Ecoli viability	AddAB phage OD
Cc1nc(SCC(=O)Nc2ccc(N3CCOCC3)cc2)nc(C)c1C	-10	0.67	13*	13*	14*	9	9.1*	5	6	10	0
CCC(=O)NC(c1cccs1)c1ccc2cccnc2c1O (configuration not stated)	-1	0.64	20*	19*	21*	10	17*	6	7	12	19
CC(=O)N1N=C(c2cccc([N+](=O)[O-])c2)OC1c1ccc(Br)cc1 (configuration not stated)	16	0.65	1	1	-1	nt	nt	nt	nt	nt	nt
CCn1cc(C(=O)O)c(=O)c2cc(F)c(N3CCN(C(=S)NC(=O)c4cccc(F)c4)CC3)cc21	4	0.071*	99*	42*	98*	100*	100*	100*	101*	101*	101*
Nc1nc(=S)c2ncn([C@@H]3O[C@H](CO)[C@@H](O)[C@H]3O)c2[nH]1	-25	nt	76*	72*	89*	91*	63*	73*	57*	75*	81*
Cc1ccc(S(=O)(=O)N2C(c3ccc(Cl)c(Cl)c3)CC=C(C(=O)O)C2c2ccccc2)cc1 (configuration not stated)	nt	0.69	nt	nt	nt	nt	nt	nt	nt	nt	nt
[N-]=[N+]=NC1CC(n2ccc(=O)[nH]c2=O)OC1CO (configuration not stated)	nt	0.56	nt	nt	nt	nt	nt	nt	nt	nt	nt
CCN(CC)N=Nc1[nH]nc2nc(C)cc(C)c12	25	0.56*	87*	14*	35*	93*	9.3*	51*	10	10	76*
CN1CC2C(c3ccc(C(F)(F)F)cc3)C3(c4ccccc4)CC2(C3)C1c1ccccc1 (configuration not stated)	nt	0.71	nt	nt	nt	nt	nt	nt	nt	nt	nt
COc1cc(CCCN2C(=O)C(=O)NCC2CCCCN)cc(OC)c1OC (configuration not stated)	nt	0.72	nt	nt	nt	nt	nt	nt	nt	nt	nt
CCN1CCN(c2cc3c(cc2F)c(=O)c(C(=O)O)cn3C2CC2)CC1	146*	0.064*	100*	102*	99*	99*	100*	99*	102*	104*	103*
Nc1ncc(-c2ccc([N+](=O)[O-])cc2)cn1	-3	nt	38*	38*	39*	44*	37*	48*	35*	41*	51*
Cc1ccc(C(=O)NS(=O)(=O)c2ccc(N=NN(C)C)cc2)cc1	-9	0.65	70*	13*	100*	0	-1	-1	0	1	-1
Cn1c(=O)c2c(nc(CN3CCC(C(N)=O)CC3)n2Cc2c(F)cccc2Cl)n(C)c1=O	-6	0.72	-4	3	-1	nt	nt	nt	nt	nt	nt
CC1(C(=O)N/N=C/c2ccc([N+](=O)[O-])o2)CC1(Br)Br (configuration not stated)	-4	nt	5	5	5	nt	nt	nt	nt	nt	nt
O=C(Cn1cnc2ccccc21)Nc1ccc2c(c1)OCCCO2	-7	0.61	13*	16*	17*	23*	16*	20	12*	13	18
Nc1nc(=O)n(C2CCC(CO)O2)cc1F (configuration not stated)	nt	nt	nt	11*	nt	nt	nt	nt	10	5	31*
CCn1cc(C(=O)NCC2CCCO2)c(=O)c2cc(F)c(N3CCN(C)CC3)cc21 (configuration not stated)	-3	0.74	2	3	2	nt	nt	nt	nt	nt	nt
Cc1nc(SC(=Cc2ccc(-c3cccc(Cl)c3)o2)C(=O)O)n[nH]1	nt	0.69	nt	nt	nt	nt	nt	nt	nt	nt	nt
O=C(Oc1c(Cl)cc(Cl)c2cccnc12)c1cccs1	7	0.14*	43*	42*	40*	51*	53*	56*	44*	53*	41*
COc1cccc(-c2cnc(C(O)c3cc(F)cc(Cl)c3)[nH]2)c1 (configuration not stated)	nt	nt	nt	8	nt	nt	nt	nt	nt	nt	nt
O=C1C=C(c2ccnc3cc(Cl)ccc23)CC(c2ccc3c(c2)OCO3)C1 (configuration not stated)	nt	0.72	nt	nt	nt	nt	nt	nt	nt	nt	nt
C/C(N=Nc1nc2ccccc2s1)=N\Nc1ccccc1O	-6	nt	11*	33*	15*	32*	34*	31*	24*	27*	39*
COc1ccccc1Nc1nc(NCc2ccco2)c2ccccc2n1	nt	0.59	1	4	-1	nt	nt	nt	nt	nt	nt
Cc1cc(=O)[nH]c(N/N=C/c2ccccn2)n1	-10	nt	13*	19*	18*	10	20*	9	7	16	13
CCCCCCCCn1c2c(c(=N)c3ccccc31)CCC2	-1	0.59	nt	8	nt	nt	nt	nt	nt	nt	nt
CCn1cc(C(=O)O)c(=O)c2cc(F)c(N3CCN(C(=S)NC(=O)c4ccc(OC)cc4)CC3)cc21	81*	0.076*	99*	101*	99*	100*	100*	102*	104*	105*	105*
CCn1cc(C(=O)NCCCO)c(=O)c2cc(F)c(N3CCN(C)CC3)cc21	94*	0.071*	99*	100*	99*	100*	99*	100*	99*	100*	98*
CC[C@]12C(=O)N(C)CC(C3C(=O)N(Cc4ccccc4)C(=O)C31)N2C(=O)c1ccc(Br)cc1 (some centres not stated)	nt	0.71	nt	nt	nt	nt	nt	nt	nt	nt	nt
O=C(NC(CO)(CO)CO)C1CCCN1S(=O)(=O)c1cccc2cccnc12 (configuration not stated)	nt	0.71	nt	nt	nt	nt	nt	nt	nt	nt	nt
